Experimental findings from the supplement of paper PMC12340641 are described below.

Where a name gives a salt, the structure may show the parent alone.

The target in assay [1] is IKZF1 (dCK*-IKZF1 fusion in HEK293FT) (UniProt Q13422). Put plainly: inhibition of IKZF1 HTRF signal (DMSO = 0%, pomalidomide 10 uM = 100%); higher = lower IKZF1 protein level. Particulars: compound concentration: 5 uM, overnight (~20 h). In a few lines: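 HEK293FT cells stably expressing a dCK*-IKZF1 fusion (2000/well, 384-well) were treated overnight at 37 °C with 5 μM compound in single wells. They were then lysed 30 min at room temperature, and lysate was incubated overnight with a commercial HTRF total-IKZF1 antibody kit. The time-resolved FRET ratio (665/620 nm) was background-subtracted. Percent inhibition of IKZF1 signal was normalised per plate to vehicle (0%) and a reference degrader (100%).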
IKZF1 (dCK*-IKZF1 fusion in HEK293FT), sequence (Q13422 whole entry, looked up, the tested form may be a part): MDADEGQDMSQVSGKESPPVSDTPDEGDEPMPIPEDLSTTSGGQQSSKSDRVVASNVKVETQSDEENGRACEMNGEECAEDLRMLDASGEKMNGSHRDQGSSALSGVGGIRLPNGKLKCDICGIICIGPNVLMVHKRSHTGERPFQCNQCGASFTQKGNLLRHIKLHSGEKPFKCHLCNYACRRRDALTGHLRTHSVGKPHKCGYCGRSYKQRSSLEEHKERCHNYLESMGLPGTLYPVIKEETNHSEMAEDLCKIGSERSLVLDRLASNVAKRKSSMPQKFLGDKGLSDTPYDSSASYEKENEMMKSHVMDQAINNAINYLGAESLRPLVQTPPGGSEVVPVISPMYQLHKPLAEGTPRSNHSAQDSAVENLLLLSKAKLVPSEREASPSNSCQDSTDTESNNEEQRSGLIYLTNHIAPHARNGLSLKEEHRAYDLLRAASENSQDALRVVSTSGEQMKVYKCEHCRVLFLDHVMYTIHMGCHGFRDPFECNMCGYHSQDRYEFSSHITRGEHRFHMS
For orientation: TR-FRET usually uses a lanthanide donor and a delayed reading to cut background.

A further assay has as its system HEK293FT dCK*-only. Kind of assay: relative growth in counter assay (no AraC = 100%, AraC + DMSO = 0%); higher = more growth rescue independent of IKZF1. As to conditions: compound concentration: 5 uM; AraC concentration: 0.3 uM; overnight pretreatment + 4 days AraC. In a few lines:
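In 384-well plates, 300 HEK293FT cells per well expressing an engineered kinase construct alone got 5 μM compound 2 h after seeding. After overnight at 37 °C, 0.3 μM nucleoside suicide substrate plus medium was applied for 4 days. Counting of Hoechst 33342-stained nuclei by imaging on day 5 was normalised per plate, with 100% for no-substrate wells and 0% for substrate plus vehicle.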

In another assay the test system is HEK293FT dCK*-IKZF1. Put plainly: relative growth recovery (pomalidomide 10 uM = 100%, DMSO = 0%); higher = more growth rescue (IKZF1 fusion degradation). As to conditions: compound concentration: 5 uM; AraC concentration: 0.3 uM; overnight pretreatment + 4 days AraC. A digest of the protocol: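 On day 5, whole-well imaging was used to count Hoechst 33342-stained nuclei of HEK293FT cells stably carrying a deoxycytidine kinase–IKZF1 fusion. These cells had received 5 μM compound 2 h after seeding, followed after overnight at 37 °C by a nucleoside suicide substrate at 0.3 μM plus medium for 4 days. Growth recovery was normalised on each plate against a reference degrader and vehicle, which defined 100% and 0%, and values are duplicate means from separate days.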

For `O=C1Nc2cc(Br)ccc2/C1=C1/Nc2ccccc2/C1=N\O` [3-inhibitor], the “inhibition of IKZF1 HTRF signal” value in assay [1] was -34.6%. For the same compound, in the assay with HEK293FT dCK*-only, the “relative growth in counter assay” value is -10.1%. The relative growth recovery with HEK293FT dCK*-IKZF1 is -4.43%.

As to `CC(C)(C)C1=CC=C(CN(C)[C@H](C(N[C@H]([C@](NC(C)(C)C)=O)CC2=CC=C(OCC3=CC=CC=C3)C=C2)=O)CC(C)C)C=C1`, the “inhibition of IKZF1 HTRF signal” value in assay [1] is -24.5%. Moreover, in the assay with HEK293FT dCK*-only, the “relative growth in counter assay” value was 1.14%. In addition, the relative growth recovery with HEK293FT dCK*-IKZF1 is -2.38%.

As for `CCCCC(F)(F)C(=O)CC[C@H]1[C@H](O)CC(=O)[C@@H]1CCCCCCC(=O)O` [Lubiprostone], the “inhibition of IKZF1 HTRF signal” value in assay [1] is -43.7%. In the assay on HEK293FT dCK*-only, the “relative growth in counter assay” value is -3.38%. Besides, the relative growth recovery in the assay on HEK293FT dCK*-IKZF1 was -1.27%.

With `Cc1c(-c2ccccc2F)[nH]c(N)c1C#N`, the “inhibition of IKZF1 HTRF signal” value in assay [1] is -50.1%. For the same compound, in the assay with HEK293FT dCK*-only, the “relative growth in counter assay” value was 0.99%. The relative growth recovery in the assay on HEK293FT dCK*-IKZF1 worked out at 0.445%.

Turning to `C[C@H](NCc1ccc(OCc2ccccc2F)cc1)C(N)=O` [priralfinamide], in assay [1], the “inhibition of IKZF1 HTRF signal” value was -24%. Also, in the assay with HEK293FT dCK*-only, the “relative growth in counter assay” value is -0.94%. For the same compound, in the assay with HEK293FT dCK*-IKZF1, the relative growth recovery was -2.81%.

Regarding `CC(C)(C)c1ccc(C(O)CCCN2CCC(C(O)(c3ccccc3)c3ccccc3)CC2)cc1` (stereo not drawn), the “inhibition of IKZF1 HTRF signal” value in assay [1] is -24.6%. Further, the “relative growth in counter assay” value in the assay on HEK293FT dCK*-only is -9.63%. Moreover, the relative growth recovery with HEK293FT dCK*-IKZF1 is -1.42%.

As to `O=C1OC2(c3ccc(O)cc3Oc3cc(O)ccc32)c2ccccc21`, the “inhibition of IKZF1 HTRF signal” value in assay [1] is 28.2%. For the same compound, the “relative growth in counter assay” value with HEK293FT dCK*-only is -3.82%. Also, in the assay on HEK293FT dCK*-IKZF1, the relative growth recovery was -3.9%.

For `CO[C@@]12[C@@H]3NC3CN1C1=C(C(=O)C(N)=C(C)C1=O)[C@@H]2COC(N)=O` (stereo partly drawn), the “inhibition of IKZF1 HTRF signal” value in assay [1] is -1.54%. The “relative growth in counter assay” value in the assay with HEK293FT dCK*-only is -33.6%. The relative growth recovery with HEK293FT dCK*-IKZF1 was -12.9%.

For `O=c1c(O)c(-c2cc(O)c(O)c(O)c2)oc2cc(O)cc(O)c12` [Myricetin (Cannabiscetin)], the “inhibition of IKZF1 HTRF signal” value in assay [1] came out at 18.8%. In addition, in the assay with HEK293FT dCK*-only, the “relative growth in counter assay” value was -1.64%. Also, the relative growth recovery with HEK293FT dCK*-IKZF1 is -0.905%.

For `CCn1c(=O)[nH]c2ccccc21`, in assay [1], the “inhibition of IKZF1 HTRF signal” value was -34.6%. Also, the “relative growth in counter assay” value in the assay with HEK293FT dCK*-only was -8.57%. The relative growth recovery in the assay with HEK293FT dCK*-IKZF1 came to 0.15%.

In the case of `COc1cc([C@@H]2c3cc4c(cc3C(O[C@@H]3O[C@@H]5CO[C@@H](c6cccs6)OC5[C@H](O)[C@H]3O)C3COC(=O)[C@@H]32)OCO4)cc(OC)c1O` (stereo partly drawn), the “inhibition of IKZF1 HTRF signal” value in assay [1] came out at 16.8%. Further, the “relative growth in counter assay” value in the assay with HEK293FT dCK*-only is -34.5%. Besides, the relative growth recovery in the assay with HEK293FT dCK*-IKZF1 was -13.1%.

For `O=c1[nH]c(=O)n([C@H]2C[C@H](O)[C@@H](CO)O2)cc1F` [Floxuridine], the “inhibition of IKZF1 HTRF signal” value in assay [1] was 14.5%. The “relative growth in counter assay” value with HEK293FT dCK*-only is -29.6%. The relative growth recovery in the assay on HEK293FT dCK*-IKZF1 is -9.7%.

Consider `O=[N+]([O-])c1ccc(O)c2ncccc12`, for which the “inhibition of IKZF1 HTRF signal” value in assay [1] was -23.9%. In the assay on HEK293FT dCK*-only, the “relative growth in counter assay” value is -14.6%. In addition, the relative growth recovery with HEK293FT dCK*-IKZF1 is -2.33%.

Regarding `COc1cccc2c(O)c3c(O)c4c(c(O)c3c(O)c12)=C(O[C@H]1C[C@H](N)[C@H](O)[C@H](C)O1)C[C@](O)(C(=O)CO)C=4` [Doxorubicin HCl], the “inhibition of IKZF1 HTRF signal” value in assay [1] came out at 40.1%. The “relative growth in counter assay” value in the assay with HEK293FT dCK*-only was -34.4%. Also, in the assay with HEK293FT dCK*-IKZF1, the relative growth recovery is -13.4%.

On to `Oc1cccc2cc3cccc(O)c3c(O)c12` [dithranol], for which the “inhibition of IKZF1 HTRF signal” value in assay [1] is -46.9%. In addition, the “relative growth in counter assay” value in the assay on HEK293FT dCK*-only is 3.52%. In addition, the relative growth recovery with HEK293FT dCK*-IKZF1 was -0.86%.

On to `O=C(O)c1ccccc1-c1c2cc(I)c(=O)c(I)c-2oc2c(I)c(O)c(I)cc12`, for which, in assay [1], the “inhibition of IKZF1 HTRF signal” value was determined as 23.2%. For the same compound, in the assay with HEK293FT dCK*-only, the “relative growth in counter assay” value was -0.87%. Besides, the relative growth recovery in the assay on HEK293FT dCK*-IKZF1 was -1.36%.

For `CC[C@]1(O)C[C@H]2C[N@@](CCc3c([nH]c4ccccc34)[C@@](C(=O)OC)(c3cc4c(cc3OC)N(C=O)[C@H]3[C@@](O)(C(=O)OC)[C@H](OC(C)=O)[C@]5(CC)C=CCN6CC[C@]43[C@@H]65)C2)C1` [Vincristine (sulfate)], in assay [1], the “inhibition of IKZF1 HTRF signal” value was -10.4%. For the same compound, the “relative growth in counter assay” value in the assay with HEK293FT dCK*-only is -34.5%. Further, the relative growth recovery in the assay on HEK293FT dCK*-IKZF1 is -11.7%.

On to `CCCCCCCCCCCCCCCC[N+](C)(C)C`, for which, in assay [1], the “inhibition of IKZF1 HTRF signal” value came to 22.3%. Also, the “relative growth in counter assay” value with HEK293FT dCK*-only was -33.4%. The relative growth recovery with HEK293FT dCK*-IKZF1 is -11.7%.

`CC(C)COCC(CN(Cc1ccccc1)c1ccccc1)N1CCCC1` (stereo not drawn) [bepridil]: the “inhibition of IKZF1 HTRF signal” value in assay [1] worked out at 21.1%. Besides, the “relative growth in counter assay” value in the assay on HEK293FT dCK*-only was -3.99%. Also, in the assay on HEK293FT dCK*-IKZF1, the relative growth recovery was -1.14%.

As for `Nc1cccc2c1C(=O)N(C1CCC(=O)NC1=O)C2=O` (stereo not drawn) [Pomalidomide], the “inhibition of IKZF1 HTRF signal” value in assay [1] is 92.7%. In addition, the “relative growth in counter assay” value in the assay with HEK293FT dCK*-only amounted to 2.03%. Further, in the assay on HEK293FT dCK*-IKZF1, the relative growth recovery was 81.4%.

In the case of `CCN(CC)CCOc1ccccc1C(=O)CCc1ccccc1` [etafenone], the “inhibition of IKZF1 HTRF signal” value in assay [1] was found to be 11%. Also, the “relative growth in counter assay” value with HEK293FT dCK*-only came out at 2.17%. Further, the relative growth recovery in the assay with HEK293FT dCK*-IKZF1 was -1.08%.
